According to ChEMBL document CHEMBL1961873, “Compounds: GSK PKIS; Assays: Nanosyn kinase panel” (2012):

What follows are molecules tested against Casein kinase I isoform gamma-2 (Homo sapiens) (UniProt P78368). Conditions: at 0.1 µM.
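Further: values are mean inhibition figures reported as part of the GSK PKIS dataset.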

Casein kinase I isoform gamma-2 (Homo sapiens), sequence (P78368 whole entry, looked up, canonical isoform): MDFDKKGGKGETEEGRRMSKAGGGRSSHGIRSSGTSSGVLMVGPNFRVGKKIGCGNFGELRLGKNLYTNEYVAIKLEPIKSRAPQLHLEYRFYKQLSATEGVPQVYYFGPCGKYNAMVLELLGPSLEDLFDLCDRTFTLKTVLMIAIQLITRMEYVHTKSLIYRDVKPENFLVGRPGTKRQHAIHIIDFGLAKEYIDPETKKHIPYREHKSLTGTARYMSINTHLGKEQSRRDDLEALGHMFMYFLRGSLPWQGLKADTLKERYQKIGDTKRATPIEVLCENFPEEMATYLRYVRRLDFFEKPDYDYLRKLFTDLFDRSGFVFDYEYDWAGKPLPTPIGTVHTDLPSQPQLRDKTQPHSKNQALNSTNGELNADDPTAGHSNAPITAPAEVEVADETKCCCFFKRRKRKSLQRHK

Row | Compound | inhibition [%]
1 | Clc1ccc(CNc2nccc(-c3cnn4ncccc34)n2)cc1 | 1.44
2 | CN(c1ccc(NC(=O)Nc2c(Cl)cccc2Cl)cc1)c1ccnc(Nc2cccc(CS(C)(=O)=O)c2)n1 | 1.06
3 | Cc1ccc(NC(=O)c2ccoc2)cc1-c1ccc(C(=O)NCC2CC2)cc1 | 2.62
4 | FC(F)(F)c1cccc(Nc2nccc(-c3cnn4nc(-c5ccccc5)ccc34)n2)c1 | 2.27
5 | CN(C)c1ccc2c(c1)/C(=C/Nc1ccc(S(N)(=O)=O)cc1)C(=O)N2 | 1.13
6 | C/C(Nc1ccc(S(N)(=O)=O)cc1)=C1/C(=O)Nc2ccccc21 | 1.03
7 | COc1cc(N2CCN(C(C)C)CC2)ccc1Nc1nc(Nc2ccc(F)cc2C(=O)NC[C@@H](O)CO)c2cc[nH]c2n1 | 2.13
8 | Nc1nccc(-c2c(-c3ccc(F)cc3)ncn2C2CCC(O)CC2)n1 (centres undefined) | -1.13
9 | N#Cc1ccc(Oc2nccc(-c3c(-c4ccc(F)cc4)ncn3C3CCNCC3)n2)cc1 | 3.52
10 | C[C@@H](Oc1cc(-n2cnc3ccc(OCC4CCN(C)CC4)cc32)sc1C(N)=O)c1ccccc1Cl | 5.69
11 | Fc1ccc(-c2c(-c3ccncc3)nc3n2CCS3)cc1 | -1.41
12 | O=C(Nc1n[nH]c2cc(-c3cc(F)ccc3F)ccc12)C1CC1 | 2.53
13 | CCS(=O)(=O)c1ccc(OC)c(Nc2ncc(-c3ccccc3Cl)o2)c1 | 0.2
14 | O=C(Nc1n[nH]c2nc(-c3ccco3)ccc12)C1CC1 | -0.26
15 | NS(=O)(=O)c1ccc(Nc2cc(-c3ccc(O)c(F)c3)n[nH]2)cc1 | -1.44
16 | O=C1Nc2ccccc2/C1=C/Nc1ccc(-n2cncn2)cc1 | 3.66
17 | Fc1ccc(-c2ncn(C3CCNCC3)c2-c2ccnc(Oc3ccc(F)c(F)c3)n2)cc1 | -0.65

Row | Compound | inhibition [%]
18 | COc1cc(C)c(N(C)C(=O)CN(C)C)cc1Nc1nc(Nc2cccc(F)c2C(N)=O)c2cc[nH]c2n1 | -2.38
19 | COc1ccc(-c2ccc3c(NC(=O)C4CC4)n[nH]c3n2)cc1 | 1.99
20 | COc1cc(Nc2ncc3c(C)nc(-c4cccc(Oc5ccccc5)c4)n3n2)cc(OC)c1OC | 0.59
21 | COc1cc(Nc2ncc3c(C)nc(-c4cccc(C(F)(F)F)c4)n3n2)cc(OC)c1OC | 2.07
22 | c1ccc(-c2n[nH]cc2-c2ccnc(-c3ccc(OCCN4CCOCC4)cc3)c2)nc1 | -2.46
23 | CCc1cccc(CC)c1/C=C/c1cncc(C(=O)NC)c1 | 1.49
24 | NS(=O)(=O)c1ccc(N/N=C2\C(=O)Nc3ccc(-c4cnco4)cc32)cc1 | -2.15
25 | COc1cc2ncn(-c3cc(OCc4ccccc4C(F)(F)F)c(C(C)=O)s3)c2cc1OC | 2.24
26 | COc1cccc(-n2cnc3c(N/N=C/c4ccncc4)ncnc32)c1 | -3.36
27 | NS(=O)(=O)c1ccc(N/N=C2\C(=O)Nc3ccc(C(=O)NCCCn4ccnc4)cc32)cc1 | 4.43
28 | Fc1ccc(-c2ncn(C3CCNCC3)c2-c2ccnc(Oc3ccc4c(c3)OCO4)n2)cc1 | 4.86
29 | COc1cc(Nc2ncc(-c3ccccc3)o2)cc(OC)c1OC | -1.34
30 | Fc1ccc(-c2ncn(C3CCNCC3)c2-c2ccnc(Oc3ccc(Oc4ccccc4)cc3)n2)cc1 | 5.54
31 | O=C(Nc1ccc(Oc2ccc3[nH]c(NC(=O)c4ccccc4)nc3c2)cc1)Nc1cc(C(F)(F)F)ccc1F | 1.66
32 | Cc1ccc(C(=O)NC(C)C)cc1-c1ccc(C(=O)NCC2CC2)cc1 | -2.65
33 | NC(=O)c1ccc(Oc2nccc(-c3c(-c4ccc(F)cc4)ncn3C3CCNCC3)n2)cc1 | 5.16
34 | NC(=O)Cc1ccccc1Oc1nccc(-c2c(-c3ccc(F)cc3)ncn2C2CCNCC2)n1 | 3.59
